# MEKK3 PB1 HTS: raises or lowers MEK5 binding to the human MEKK3 PB1 domain; binding response (% of control), % at 10 µM; Q99759; AID 1529; 290,000 tested, 1.4% active; bead-based flow cytometry, Alexa488-MEK5 binding to MEKK3; actives lie on both sides; 0 = blocked by unlabeled MEK5, 100 = vehicle;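 active means binding response more than 3 SD above or below the average of its plate-row segment, actives on both sides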;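 further: Alexa488 bead fluorescence after subtracting the streptavidin-only scavenger bead signal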
# TMEM16A inh: blocks the mouse calcium-activated chloride channel TMEM16A; Q8BHY3; HEK293 TMEM16A/YFP iodide influx fluorescence, ionomycin; normalized B-score (activity score, 25-100; higher = stronger inhibition) at 10 µM; 310,000 tested, 1.2% active; AID 588511;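 active means ratio plate-corrected score three or more library SD toward inhibition, starting fluorescence score within five deviations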;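 further: score derived from kinetic fluorescence span divided by baseline fluorescence per well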
# Target sequence (Q8BHY3 whole entry, looked up): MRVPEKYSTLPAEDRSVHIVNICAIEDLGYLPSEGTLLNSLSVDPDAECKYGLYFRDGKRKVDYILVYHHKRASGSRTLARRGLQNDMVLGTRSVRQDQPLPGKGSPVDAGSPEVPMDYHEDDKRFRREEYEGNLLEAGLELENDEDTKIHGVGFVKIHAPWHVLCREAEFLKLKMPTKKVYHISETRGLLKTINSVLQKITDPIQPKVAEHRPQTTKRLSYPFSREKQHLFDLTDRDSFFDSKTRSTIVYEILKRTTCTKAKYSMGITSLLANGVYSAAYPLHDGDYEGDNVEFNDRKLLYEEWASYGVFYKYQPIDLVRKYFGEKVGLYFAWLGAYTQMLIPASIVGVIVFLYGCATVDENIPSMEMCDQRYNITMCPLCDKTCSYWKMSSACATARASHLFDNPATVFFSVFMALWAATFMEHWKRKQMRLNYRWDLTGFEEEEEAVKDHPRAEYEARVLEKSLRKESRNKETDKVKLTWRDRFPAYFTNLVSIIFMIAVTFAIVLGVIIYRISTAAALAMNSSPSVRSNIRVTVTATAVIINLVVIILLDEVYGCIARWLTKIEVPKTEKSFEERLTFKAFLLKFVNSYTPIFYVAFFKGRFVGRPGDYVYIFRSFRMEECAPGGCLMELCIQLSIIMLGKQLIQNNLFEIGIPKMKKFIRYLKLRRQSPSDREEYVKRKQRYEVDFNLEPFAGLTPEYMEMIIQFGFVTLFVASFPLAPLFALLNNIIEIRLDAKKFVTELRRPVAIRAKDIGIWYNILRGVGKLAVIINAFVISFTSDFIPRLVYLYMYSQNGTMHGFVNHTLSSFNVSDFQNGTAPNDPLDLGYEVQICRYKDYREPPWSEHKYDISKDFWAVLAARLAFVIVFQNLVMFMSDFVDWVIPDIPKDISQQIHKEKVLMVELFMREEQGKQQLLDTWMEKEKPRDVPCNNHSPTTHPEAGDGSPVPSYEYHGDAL
# MEKK2 WT-MEK5: raises or lowers MEK5 binding to wildtype human MEKK2 PB1 domain | Q9Y2U5 | 290,000 tested, 1.1% active | AID 1531 | binding response (% of control), % at 10 µM | bead flow cytometry, Alexa488-MEK5 binding to MEKK2 WT; actives lie on both sides; in the data active means binding response below about 67% or above about 130%
# ANO1 activ: mouse TMEM16A channel activation, primary screen; 340,000 tested, 0.3% active; HEK293 TMEM16A/YFP-H148Q/I152L, iodide quench fluorescence; stronger effect = lower value; AID 623877; Q8BHY3; B-score at 10 µM;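 active means fluorescence-ratio B-score plate-corrected deviation score at least 3 library SD below zero, with starting fluorescence score within 5 deviations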;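 further: channel opened by trigger with iodide after compound preincubation; score built on the fluorescence ratio of max minus min over baseline; more negative score means more quench and so TMEM16A activation or potentiation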
# NTR1 agonist: agonists of human neurotensin receptor NTR1 | P30989 | NTR1-U2OS beta-arrestin-GFP spot imaging, agonist mode | activation, % at 20 µM | 330,000 tested, 0.17% active | AID 493036;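 active means activation at or above 40% of the spot to cytoplasm intensity ratio, with at least 20 cells analyzed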;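 further: 0% = DMSO without peptide and 100% = 100 nM NTR1 peptide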
# MEKK2 mut-MEK5: signal of MEK5 binding to mutant human MEKK2 PB1 domain. bead flow cytometry, Alexa488-MEK5 binding to MEKK2 mutant. percent response, % at 10 µM. 290,000 tested, 0.35% active. AID 1530; in the data active means percent response above about 24%, passing the limit was not always enough
# The depositor's hits bear a star; i = inactive; / = not tested or not shown. An excerpt weighted towards active compounds, which were near 3.4% of everything screened.
SMILES,MEKK3 PB1 HTS,TMEM16A inh,MEKK2 WT-MEK5,ANO1 activ,NTR1 agonist,MEKK2 mut-MEK5
N#Cc1ccc(Oc2cccc3cccnc23)c([N+](=O)[O-])c1,101,i,109,-5.8*,2,6
Cc1cc(C)c(NC(=O)C2CCCN2CCOC(=O)c2cccc([N+](=O)[O-])c2)c(C)c1 (centres undefined),120,i,100,i,1,0
Cc1ccc(O)c(CNc2cnc3ccccc3c2)c1,107,25*,106,i,2,2
O=[N+]([O-])c1ccc(COc2cccc(CNc3ccc(F)cc3)c2)cc1,96,i,102,i,-2,-1
CSc1nc2cc(Oc3cccc(Cl)c3Cl)c(Cl)cc2[nH]1,99,100*,103,i,2,1
Clc1cccc(Cl)c1/C=C/c1nc2ccccc2[nH]1,89,25*,96,i,15,0
COc1cccc(CC2(CO)CCCN(Cc3c(C)cc(C)cc3-n3cccn3)C2)c1 (centres undefined),102,i,111,i,4,7
O=C1Nc2ccccc2C(=O)N2[C@H](c3cccc(Br)c3)[C@@H]3C(=O)N(Cc4ccccc4)C(=O)[C@@H]3[C@H]12,101,i,103,-7.1*,4,-2
COc1ccc(-c2c(-c3ccc(OCC(=O)NN)cc3O)n[nH]c2C)cc1OC,104,i,104,i,0,3
CCOC(=O)c1c(NC(=O)c2cc(C(C)C)on2)sc(C(C)=O)c1C,110,i,104,-12*,1,3
O=C(NCC1CCN(Cc2ccc(Cl)cc2)CC1)C1CCCN(c2ncnc3c2nc2n3CCCCC2)C1 (centres undefined),107,i,132,i,6,25*
COc1ccc(/C=C/C(=O)NC(=S)NN2CCCCC2c2cccnc2)cc1OC (centres undefined),92,i,95,-4.6*,0,-1
O=C(Nc1cccnc1)c1ccc(COc2ccccc2Br)o1,87,i,97,i,1,2
Cc1ccc(C)c(C(=O)COC(=O)CN2C(=O)C3C4C=CC(C4)C3C2=O)c1 (centres undefined),103,i,103,i,1,-2
CN1CCN(c2ccc(NC(=S)NC(=O)c3cccc4c(Br)cccc34)cc2)CC1,106,i,173*,i,3,22
COc1ccc2c(c1)c(=O)cc(C)n2CC(=O)NCc1ccco1,84,i,94,i,2,0
COc1ccc(NC(=O)N2CCN(c3ccc([N+](=O)[O-])cc3)CC2)cc1,101,i,91,i,3,-9
C#CCOCCOCCOCCNc1nc(N2CCN(C(=O)CCCCCCCCCCNC(=O)[C@H](CO)n3cc(CCCSC)nn3)CC2)nc(N2CCN(C(=O)CCCCCCCCCCNC(=O)[C@H](CCCN=C(N)N)n3cc(C[C@@H](C)CC)nn3)CC2)n1,/,25*,/,-32*,20,/
Cc1ccccc1NC(=O)c1ccc(F)c(S(=O)(=O)N2CCN(c3ccccn3)CC2)c1,101,i,96,i,1,-3
N#CC1=C(SCC(=O)NC2CC2)NC(=O)C(C#N)C12CCCCC2 (centres undefined),100,i,103,i,-1,1
CCn1c(C)c(C)c2cc(C(=O)NCCCN3CCCCC3)ccc21,103,i,1.0*,i,0,31*
CC(C)CN(C(=O)COC(=O)/C=C/c1ccc(Cl)c(Cl)c1)c1c(N)n(Cc2ccccc2)c(=O)[nH]c1=O,/,/,/,i,11,/
Cn1c(=O)[nH]c(=O)c2c1nc(NCCCO)n2CCCc1ccccc1,102,i,106,i,0,3
COc1ccccc1N1CCN(C(=O)CSc2nc3ccccc3[nH]2)CC1,108,25*,110,i,-2,6
Cc1onc(-c2ccccc2)c1C(=O)NCc1ccco1,106,i,103,-16*,-1,6
SMILES,MEKK3 PB1 HTS,TMEM16A inh,MEKK2 WT-MEK5,ANO1 activ,NTR1 agonist,MEKK2 mut-MEK5
CCOc1ccc(CN(C)CC(O)COC(c2ccc(OC)cc2)c2ccc(OC)cc2)cc1 (centres undefined),112,i,180*,i,10,35*
Cc1occc1C(=O)NNC(=S)NC(=O)COc1ccc(Cl)cc1Cl,100,100*,97,-5*,0,3
CCCN1CCN(C(=O)C2CCN(c3nnc(C)c4c(C)n(-c5ccc(C)cc5)nc34)CC2)CC1,113,i,109,i,2,134*
NC(=S)N/N=C/c1ccc(C23CC4CC(CC(C4)C2)C3)cc1,102,i,89,/,44*,-1
CCCCc1ccc(NC(=S)NCc2cccc(OC)c2)cc1,108,100*,107,i,3,4
CCOC(=O)c1cnc2c(C#N)c(C)nn2c1C,99,i,103,-23*,1,0
O=C(Nc1ccc(Br)cc1)c1cccc(S(=O)(=O)Nc2ccccn2)c1,99,i,98,i,1,-1
Cc1ccccc1C(=O)N1CCN(c2ccc(NC(=O)c3ccc4c(c3)OCCO4)cc2)CC1,101,25*,102,i,8,7
COc1cccc(/C=N/N2CCN(c3ccncc3S(=O)(=O)N3CCCCC3)CC2)c1,99,i,98,i,1,0
CC(C)(C)NC(=O)CN(CCN1CCOCC1)C(=O)CNS(=O)(=O)c1ccccc1,97,i,95,i,-1,2
N#CC1=C(SCC(=O)Nc2cccc3cccnc23)NC(=O)C(C#N)C12CCCCC2 (centres undefined),102,100*,100,i,4,2
Cc1nc(C(F)(F)F)c(C(=O)N=CN(C)C)s1,94,i,85,i,1,-8
CCOC(=O)CN1C(=O)NC(C)(c2ccc(OC(F)F)cc2)C1=O (centres undefined),92,25*,91,i,1,-3
CC(C)(C)c1ccc(C(=O)Nc2cccnc2)cc1,102,i,100,i,1,3
CCOC(=O)c1cnn(-c2ccccc2)c1NC(=O)c1ccc(C)cc1,103,25*,96,i,1,0
CCOC(=O)c1nnn(CC(=O)Nc2ccccc2OC)c1C(=O)OCC,101,i,105,i,3,1
